Reference: PubChem BioAssay (EPA / NIEHS)
The source made the active and inactive calls. Rule for the calls: active = hit-call score of the fitted dose curve at least 0.9, where 1 is the maximum; inactive = score below 0.9.

Read-out: Intercellular Adhesion Molecule 1 (ICAM1), ICAM1 (gene 3383)
Experiment: BSK_3C_ICAM1: BioMAP Diversity Plus: 3C Assay for Intercellular Adhesion Molecule 1 (ICAM1) Biomarker Activity (AID 2283003)
Settings: primary human endothelial cells (HUVEC); actives raise or lower the signal
In short: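 Primary human umbilical vein endothelial cells in the BioMAP 3C system were exposed to chemicals for 24 h, then ICAM-1 was quantified by ELISA. Activity was fitted bidirectionally against the DMSO negative control baseline.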

Compound | AC50 | outcome
COc1cccc(-c2ccc(/C=C\CN3CCCCCC3)cc2Cl)c1 | 33.5 µM (active) | –
O=C1CCC(N2C(=O)c3ccccc3C2=O)C(=O)N1 (centres undefined) | – | inactive
On1ccccc1=S | 24 µM (active) | –
O=C1OC(=O)C2C3C=CC(C3)C12 (centres undefined) | – | inactive
CCOCCOCCOCCO | – | inactive
CC(=O)OCCC(C)C | – | inactive
CC1(C)C(=O)N(Br)C(=O)N1Br | – | inactive
COCCOc1cc2cc(C(=O)NC3CCN(C(C)C)CC3)n(CC(=O)Nc3ccc(Cl)cn3)c2cn1 | – | inactive
CC(=O)OC[C@H]1O[C@@](COC(C)=O)(O[C@H]2O[C@H](COC(C)=O)[C@@H](OC(C)=O)[C@H](OC(C)=O)[C@H]2OC(C)=O)[C@@H](OC(C)=O)[C@@H]1OC(C)=O | – | inactive
O=C(CCCCCCCCc1cccnc1)N1CCC(C=C(c2ccccc2)c2ccccc2)CC1 | 15.4 µM (active) | –
CC[C@H](C)C(=O)O[C@H]1C[C@@H](C)C=C2C=C[C@H](C)[C@H](CC[C@@H]3C[C@@H](O)CC(=O)O3)[C@H]21 | 36.8 µM (active) | –
O=c1n(CC2CO2)c(=O)n(CC2CO2)c(=O)n1CC1CO1 (centres undefined) | – | inactive
COC(=O)CC(=O)OC | – | inactive
CCCCCCCCCCCCCCCO | – | inactive
CC(C)=CCC/C(C)=C\CO | – | inactive
C=CC(=C)CCC=C(C)C | – | inactive
CC1=CC(=O)CC(C)(C)C1 | – | inactive
CCOc1cccc(-n2cc(C(=O)N3CCN(c4cc(C(=O)O)c5ccccc5c4)CC3)nc2-c2ccc(C)cc2)c1 | 29.7 µM (active) | –
CC(C)CC(C)(O)C#CC(C)(O)CC(C)C (centres undefined) | – | inactive
Cc1ccc(O)cc1 | – | inactive
CCCC(=O)OCC | – | inactive
Cn1c(=O)cc(Oc2ccc(F)cc2F)c2cnc(NCC(C)(C)O)nc21 | – | inactive
CN(C)c1ccc(N=NS(=O)(=O)O)cc1 | – | inactive
CCC(C)(C)C(=O)O[C@H]1C[C@@H](C)C=C2C=C[C@H](C)[C@H](CC[C@@H]3C[C@@H](O)CC(=O)O3)[C@H]21 | – | inactive
Nc1nc2ncc(CNc3ccc(C(=O)N[C@@H](CCC(=O)O)C(=O)O)cc3)nc2c(=O)[nH]1 | – | inactive
Fc1ccccc1[C@@H](F)COC1CCC(Nc2ncnc3[nH]ncc23)CC1 (some centres undefined) | – | inactive
O=C(O)c1cc(N=Nc2ccc(S(=O)(=O)Nc3ccccn3)cc2)ccc1O | – | inactive
CCn1nc(Cc2ccccc2)cc1C1CCN(C[C@H]2C[C@H](N(C)[C@@H](C(=O)O)C(C)C)C[C@@H]2c2cccc(F)c2)CC1 | – | inactive
Cn1c(=O)c2c(ncn2C)n(C)c1=O | – | inactive

Read-out: not listed separately
Experiment: BSK_3C_Proliferation: Cell Proliferation Assessment in the BioMAP Diversity Plus: 3C Assay (AID 2283006);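 for AC50: potency may reflect either rise or fall in cell number versus DMSO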
Settings: primary human endothelial cells (HUVEC)
In short: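 Human umbilical vein endothelial cells were grown sub-confluent and exposed to chemical for 48 h, then fixed with 10% TCA and stained with 0.1% sulforhodamine B; absorbance at 560 nm gave relative cell number, fitted bidirectionally against DMSO baseline.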

Compound | AC50 | outcome
COc1cccc(-c2ccc(/C=C\CN3CCCCCC3)cc2Cl)c1 | 14.2 µM (active) | –
O=C1CCC(N2C(=O)c3ccccc3C2=O)C(=O)N1 (centres undefined) | – | inactive
On1ccccc1=S | 4.91 µM (active) | –
O=C1OC(=O)C2C3C=CC(C3)C12 (centres undefined) | – | inactive
CCOCCOCCOCCO | – | inactive
CC(=O)OCCC(C)C | – | inactive
CC1(C)C(=O)N(Br)C(=O)N1Br | – | inactive
COCCOc1cc2cc(C(=O)NC3CCN(C(C)C)CC3)n(CC(=O)Nc3ccc(Cl)cn3)c2cn1 | – | inactive
CC(=O)OC[C@H]1O[C@@](COC(C)=O)(O[C@H]2O[C@H](COC(C)=O)[C@@H](OC(C)=O)[C@H](OC(C)=O)[C@H]2OC(C)=O)[C@@H](OC(C)=O)[C@@H]1OC(C)=O | – | inactive
O=C(CCCCCCCCc1cccnc1)N1CCC(C=C(c2ccccc2)c2ccccc2)CC1 | 5.66 µM (active) | –
CC[C@H](C)C(=O)O[C@H]1C[C@@H](C)C=C2C=C[C@H](C)[C@H](CC[C@@H]3C[C@@H](O)CC(=O)O3)[C@H]21 | 13.6 µM (active) | –
O=c1n(CC2CO2)c(=O)n(CC2CO2)c(=O)n1CC1CO1 (centres undefined) | 1.46 µM (active) | –
COC(=O)CC(=O)OC | – | inactive
CCCCCCCCCCCCCCCO | 14.7 µM (active) | –
CC(C)=CCC/C(C)=C\CO | – | inactive
C=CC(=C)CCC=C(C)C | – | inactive
CC1=CC(=O)CC(C)(C)C1 | – | inactive
CCOc1cccc(-n2cc(C(=O)N3CCN(c4cc(C(=O)O)c5ccccc5c4)CC3)nc2-c2ccc(C)cc2)c1 | 13.5 µM (active) | –
CC(C)CC(C)(O)C#CC(C)(O)CC(C)C (centres undefined) | – | inactive
Cc1ccc(O)cc1 | – | inactive
CCCC(=O)OCC | – | inactive
Cn1c(=O)cc(Oc2ccc(F)cc2F)c2cnc(NCC(C)(C)O)nc21 | – | inactive
CCCCCCc1ccc(O)cc1O | 30.2 µM (active) | –
CN(C)c1ccc(N=NS(=O)(=O)O)cc1 | – | inactive
CCC(C)(C)C(=O)O[C@H]1C[C@@H](C)C=C2C=C[C@H](C)[C@H](CC[C@@H]3C[C@@H](O)CC(=O)O3)[C@H]21 | 4.32 µM (active) | –
Nc1nc2ncc(CNc3ccc(C(=O)N[C@@H](CCC(=O)O)C(=O)O)cc3)nc2c(=O)[nH]1 | – | inactive
Fc1ccccc1[C@@H](F)COC1CCC(Nc2ncnc3[nH]ncc23)CC1 (some centres undefined) | 29.3 µM (active) | –
O=C(O)c1cc(N=Nc2ccc(S(=O)(=O)Nc3ccccn3)cc2)ccc1O | – | inactive
CCn1nc(Cc2ccccc2)cc1C1CCN(C[C@H]2C[C@H](N(C)[C@@H](C(=O)O)C(C)C)C[C@@H]2c2cccc(F)c2)CC1 | – | inactive
Cn1c(=O)c2c(ncn2C)n(C)c1=O | – | inactive
